The full ranking holds about 33,000 sequences; the median of “e-score” is about -0.053, and the highest 2% start at about 0.38. What follows is part of a selection rich in the highest values, with near analogues and random picks from the rest.

For this assay, the target named is T1, SIX1 homeodomain (reference allele) (human, UniProt Q15475 108-198).
T1 sequence: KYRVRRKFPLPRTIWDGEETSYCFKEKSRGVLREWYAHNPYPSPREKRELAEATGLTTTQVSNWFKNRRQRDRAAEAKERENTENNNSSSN
Description: universal protein binding microarray; Universal all-10-mer PBM (8x60K, AMADID 030236), 300 nM GST-tagged protein, Alexa Fluor 488 anti-GST; buffer, salt, pH and temperature not stated (as in Berger); high values mean tight binding. The conditions noted are these: protein: ivt; tags: N-terminal GST; dsDNA, one strand shown. The procedure, abridged:
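Duplicate protein binding microarrays (universal 'all 10-mer', 8×60K format) were incubated with GST-tagged homeodomains at 300 nM final concentration. Binding was quantified as 8-mer E-scores with the Universal PBM Analysis Suite.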
For the sequence CTTGGATA, the binding signal is 0.236 ± 0.024 E-score.
In the case of AGAGGTAT, the binding signal amounted to 0.399 ± 0.0394 E-score.
Consider CAGGTATC, for which the binding signal came to 0.4642 ± 0.00145 E-score.
Regarding ATCGGATA, the binding signal is 0.423 ± 0.00904 E-score.
ACCGTCTC: the binding signal was found to be 0.251 ± 0.0203 E-score.
As for GTATCGAA, the binding signal was determined as 0.43 ± 0.00911 E-score.
Consider ATATGTCG, for which the binding signal was found to be 0.272 ± 0.052 E-score.
With GTACGATA the figure was 0.338 ± 0.0355 E-score.
On to CGCATCTC, for which the binding signal was found to be 0.154 ± 0.00741 E-score.
TGGTGACA: the binding signal came out at 0.156 ± 0.0327 E-score.
For CCCATATA, the binding signal was determined as 0.309 ± 0.0133 E-score.
Under ATCTCCAC stands 0.204 ± 0.00599 E-score.
Regarding AGTTGATC, the binding signal stood at 0.23 ± 0.0154 E-score.
For ATACGCCG, the binding signal came out at 0.277 ± 0.0315 E-score.
Turning to ATCAGGCG, the binding signal is 0.25 ± 0.0206 E-score.
Under ATAGTGTA stands 0.205 ± 0.0143 E-score; under TAGTGAGA, 0.203 ± 0.0506 E-score; under ATTACCCC, 0.177 ± 0.0101 E-score.
For the sequence TGATCACA, the binding signal is 0.254 ± 0.0125 E-score.
ATCTGTCC: the binding signal turned out to be 0.29 ± 0.0606 E-score.
With GTCTGATA the figure was 0.294 ± 0.0149 E-score.
With GGGGATAC the figure was 0.44 ± 0.0287 E-score; with GAGATCGA, 0.271 ± 0.0142 E-score; with TACACCCA, 0.341 ± 0.0149 E-score.
For the sequence TATCCTAA, the binding signal came out at 0.238 ± 0.0642 E-score.
Consider GATATTAC, for which the binding signal came out at 0.319 ± 0.0605 E-score.
As for ATATCAAT, the binding signal came to 0.421 ± 0.0559 E-score.
As to ATCGCCTA, the binding signal came out at 0.232 ± 0.0537 E-score.
In the case of GGCTGATA, the binding signal is 0.422 ± 0.00103 E-score.
Consider CCCCATCA, for which the binding signal came out at 0.152 ± 0.0305 E-score.
Take ATCGGGCC: the binding signal turned out to be 0.188 ± 0.0382 E-score.
CGTATATC: the binding signal is 0.336 ± 0.0303 E-score.
With ATTATCTC the figure was 0.203 ± 0.126 E-score.
CGCGATCC: the binding signal amounted to 0.391 ± 0.0245 E-score.
CGATCTTA: the binding signal came to 0.197 ± 0.0344 E-score.
As to CTATCTAC, the binding signal came out at 0.24 ± 0.0207 E-score.
AACTACAC: the binding signal stood at 0.169 ± 0.006 E-score.
Consider GCCATATA, for which the binding signal came out at 0.215 ± 0.0356 E-score.
Under ACTCGTAT stands 0.205 ± 0.0218 E-score; under GATACACC, 0.469 ± 0.00523 E-score; under GATCACGC, 0.317 ± 0.0237 E-score.
Consider ATACTTAG, for which the binding signal worked out at 0.205 ± 0.0528 E-score.
Consider CATATATC, for which the binding signal stood at 0.341 ± 0.0628 E-score.
As to TATCTGAA, the binding signal is 0.153 ± 0.0196 E-score.
Regarding ATACGTAC, the binding signal was found to be 0.336 ± 0.0217 E-score.
Consider AAATCCCC, for which the binding signal was 0.181 ± 0.0853 E-score.
On to CGATCCAC, for which the binding signal turned out to be 0.375 ± 0.0695 E-score.
As to GTATTAAA, the binding signal is 0.246 ± 0.142 E-score.
Consider CAATACTC, for which the binding signal was determined as 0.297 ± 0.043 E-score.
Consider ATAATATC, for which the binding signal is 0.358 ± 0.0729 E-score.
As for CCGGCTAA, the binding signal stood at 0.178 ± 0.0089 E-score.
In the case of CCGGGATC, the binding signal was 0.375 ± 0.0348 E-score.
With CAGTATCC the figure was 0.39 ± 0.0154 E-score.
With ATGATCGA the figure was 0.173 ± 0.029 E-score.
With ACTCAGGG the figure was 0.266 ± 0.0829 E-score; with CATATACC, 0.282 ± 0.0234 E-score; with ATATCGCG, 0.422 ± 0.0273 E-score.
GATCCATC: the binding signal came to 0.364 ± 0.0371 E-score.
As to CGCCTATC, the binding signal is 0.218 ± 0.0337 E-score.
ACACCCAG: the binding signal was 0.278 ± 0.0263 E-score.
As for CGTATCCA, the binding signal is 0.403 ± 0.0252 E-score.
On to GATACCCA, for which the binding signal stood at 0.4758 ± 0.00303 E-score.
For the sequence CGATACAC, the binding signal turned out to be 0.418 ± 0.0108 E-score.
For the sequence AGTATCCG, the binding signal stood at 0.396 ± 0.0105 E-score.
With ATCGCATA the figure was 0.287 ± 0.0238 E-score; with GGTGTCTA, 0.35 ± 0.0308 E-score.
With AGAGTATA the figure was 0.262 ± 0.0847 E-score; with GCTGATCA, 0.198 ± 0.00374 E-score.
With ACACGGTA the figure was 0.188 ± 0.0434 E-score; with ATACACTG, 0.338 ± 0.00871 E-score; with AGCATGAT, 0.2 ± 0.0238 E-score.
Consider GATACATC, for which the binding signal stood at 0.4297 ± 0.000849 E-score.
With GATTATTA, the binding signal amounted to 0.209 ± 0.0336 E-score.
As to AGATACAC, the binding signal came out at 0.3801 ± 0.00099 E-score.
Turning to GATCTAGC, the binding signal was found to be 0.215 ± 0.0211 E-score.
Under ATTAACAC stands 0.258 ± 0.0441 E-score; under TAATAATA, 0.225 ± 0.0789 E-score.
Regarding CGGATCAA, the binding signal came out at 0.417 ± 0.0173 E-score.
With GGGACACC, the binding signal came to 0.341 ± 0.0406 E-score.
Under ACCCGGGT stands 0.377 ± 0.0364 E-score; under ATGAGCTC, 0.166 ± 0.0357 E-score.
ATCGTCAC: the binding signal amounted to 0.279 ± 0.00711 E-score.
As for ATACGGGA, the binding signal was found to be 0.367 ± 0.0155 E-score.
Take AGGTGTTA: the binding signal came out at 0.203 ± 0.0687 E-score.
For AGTTAATC, the binding signal stood at 0.182 ± 0.0377 E-score.
In the case of AAGGATAA, the binding signal stood at 0.167 ± 0.034 E-score.

These data come from publication PMC10668032, “Altered binding affinity of SIX1-Q177R correlates with enhanced WNT5A and WNT pathway effector expression in Wilms tumor”.
